Assay outcomes (PubChem)
Rows were chosen to be rich in hits. Some 1.5% of all compounds tested hit in one or more screens of this group.
Giardia killer = kills Giardia lamblia. Giardia lamblia trophozoite viability. 340,000 compounds, 0.15% hits. activity change, % at 7.66 µM, hits read low; in the data active means activity change below about -80%; inconclusive means between about -30% and that limit;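 further: parasites exposed to compound for two days anaerobically before the ATP read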
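Each well holds 100 Giardia trophozoites and compound. After two days (48 hrs) at 37 deg C in anaerobic conditions, ATP is quantified by luminescence.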
FBPA coupling cs = inhibits coupling enzyme system, counter-screen for aldolase hits; coupling enzyme system counterscreen, AmpLite Red fluorescence; activity change, negative = inhibition, % at 58.2 µM, hits read low; 290,000 compounds, 0.67% hits; AID 2472; in the data active means activity change below about -30%
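Counterscreen of the coupled detection system alone, without aldolase: glyceraldehyde-3-phosphate coupling enzymes plus AmpLite Red readout. Compounds at 57.5 uM final, 10 min RT preincubation, 20 min RT reaction, fluorescence 525/598 nm.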
TrxR1 substrate = substrates of rat thioredoxin reductase 1; purified TrxR1 substrate turnover, NADPH consumption readout; Potency, µM (titrated, usually from 114 µM), inactives show at the top dose activity change, negative = substrate turnover; 390,000 compounds, 0.01% hits; further: potency means the concentration at half of the fitted maximal effect; nearly all actives have a fitted effect of over 50% in size
Target sequence (O89049 whole entry, looked up): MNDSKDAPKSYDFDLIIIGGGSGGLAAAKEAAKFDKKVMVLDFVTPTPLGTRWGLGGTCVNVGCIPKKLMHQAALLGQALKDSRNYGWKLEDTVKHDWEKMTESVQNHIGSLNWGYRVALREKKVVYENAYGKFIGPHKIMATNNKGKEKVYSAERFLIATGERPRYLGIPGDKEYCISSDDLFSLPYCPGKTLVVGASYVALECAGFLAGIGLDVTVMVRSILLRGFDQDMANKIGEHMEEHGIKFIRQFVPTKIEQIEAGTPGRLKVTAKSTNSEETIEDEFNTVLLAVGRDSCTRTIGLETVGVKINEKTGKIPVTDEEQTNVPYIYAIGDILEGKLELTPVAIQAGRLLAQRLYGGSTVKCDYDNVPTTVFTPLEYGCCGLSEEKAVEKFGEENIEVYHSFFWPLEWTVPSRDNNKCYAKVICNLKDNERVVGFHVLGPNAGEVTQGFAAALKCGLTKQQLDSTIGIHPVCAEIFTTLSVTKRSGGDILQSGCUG
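Rat TrxR1, dispensed at 90 nM, was prereduced with 400 uM NADPH (final) for 5 min at ~22 deg C, then incubated with compound 15 min before 400 uM selenite. A first-read NADPH fluorescence drop versus no-compound background flagged substrates.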
GALK inh = blocks human galactokinase activity; P51570; Purified GALK, Kinase-Glo residual ATP luminescence; Potency, µM (titrated, usually from 57.5 µM), for the others: at the top dose activity change, negative = inhibition, usual class: inhibitors; AID 1868; 270,000 compounds, 0.007% hits; further: potency means the concentration at half of the fitted maximal effect
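Luminescence from leftover ATP (Ultra-Glo luciferase/luciferin) served as read-out after a 1 h room-temperature reaction of 5 nM GALK with 35 uM ATP and 100 uM galactose.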
TrxR1 inh = blocks rat thioredoxin reductase 1. O89049. recombinant rTrxR1, NADPH fluorescence consumption, selenite substrate. Potency, µM (highest dose often 114 µM), for inactives: at the highest dose activity change, negative = inhibition, most hits filed as inhibitors. 390,000 compounds, 1% hits. AID 588453; further: potency means the concentration at half of the fitted maximal effect; nearly all actives have a fitted effect of over 65% in size
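Rat TrxR1 (90 nM in the dispensed reagent) was pre-reduced with 400 uM NADPH for 5 min at room temperature, then incubated with compound for 15 min. After 400 uM selenite was added, NADPH fluorescence (Ex 340/Em 450 nm) was followed for 8 min.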
PI4K2A block = inhibitors of human PI4K2A; Q9BTU6; purified PI4K2A, ADP-Glo luminescence, 1 h; hits give low values; activity change, negative = inhibition, % at 76.9 µM; 420,000 compounds, 0.13% hits; AID 1346378; in the data active means activity change below about -50%; inconclusive means mostly about -30% to -49%;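 further: -100% = wells without enzyme as full effect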
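Compounds are screened against recombinant PI4K2A using PI as substrate and ATP, the latter dispensed at 300 microM. Reactions run one hour at ambient temperature before ADP-Glo detection; full inhibition defined by wells lacking enzyme.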
An asterisk follows results filed as active; ! = a repeat was not active; [ ] = remark or other dose. Unless noted, the call rests on the fitted dose curve; in most records, active means well fitted curve in the direction sought with a large enough effect; inconclusive means small, poorly fitted or top-dose-only effect, or another doubt; inactive means no such curve, though single readings can be large; an effect the other way counts as inactive or inconclusive. Unless noted, on the % scale 0 is the no-effect control and ±100 the full control effect.

`COC(=O)C1=C(NC(=O)COc2ccc3ccccc3c2)CCS1` gave Giardia killer 5, FBPA coupling cs 3, TrxR1 substrate 30%, GALK inh 0%, TrxR1 inh 79µM* and PI4K2A block 2.
`COC(=O)C1=C[C@@H](C(=O)OC)[C@@H]2C3=C(C(=O)C2(C)C)[C@H](C)n2c(=O)n(-c4ccccc4)c(=O)n2[C@@H]3C1` gave Giardia killer 3, FBPA coupling cs 1, TrxR1 substrate 10%, TrxR1 inh 56µM* and PI4K2A block -2.
For CC(=O)Oc1cccc(N2C(=O)C3C4C=CC(C4=C(C)C)C3C2=O)c1 (centres undefined) the results were Giardia killer -11, FBPA coupling cs 1, TrxR1 substrate 1%, GALK inh 0%, TrxR1 inh 40µM* and PI4K2A block -1.
Cc1cc(N2C(=O)C=CC2=O)c([N+](=O)[O-])cc1C was read as Giardia killer inconclusive, FBPA coupling cs 7, TrxR1 substrate 10%, GALK inh 0%, TrxR1 inh 2.8µM* and PI4K2A block -4.
Screening CCOC(=O)Cc1csc(NC(=O)c2ccoc2C)n1 returned Giardia killer -14, FBPA coupling cs 3, TrxR1 substrate 10%, GALK inh 7%, TrxR1 inh 3% and PI4K2A block -50*.
For Cc1cc2nc(-c3ccc[nH]c3=O)[nH]c2cc1C the results were Giardia killer -94*, FBPA coupling cs -2, TrxR1 substrate 726%[57.1 µM], TrxR1 inh 195% and PI4K2A block -66*.
For O=C(CCN1CCC(c2ccc(Cl)s2)=N1)c1ccc(Cl)s1 the results were Giardia killer 21, FBPA coupling cs 3, TrxR1 substrate 2%, TrxR1 inh 2.8µM* and PI4K2A block 2.
Screening Oc1ccc(NCc2ccc(OCc3ccccc3)cc2)cc1 returned Giardia killer -14, FBPA coupling cs -10, TrxR1 substrate -10%, GALK inh 1%, TrxR1 inh 28µM*! and PI4K2A block inconclusive.
`O=C(NC(=S)Nc1ccccn1)c1ccccc1` gave Giardia killer 12, FBPA coupling cs -8, TrxR1 substrate 13%[57.1 µM], GALK inh -2%, TrxR1 inh 7%[57.1 µM] and PI4K2A block -14.
`O=C(Nc1nncs1)c1cc(-c2ccco2)nc2ccccc12` gave Giardia killer -11, TrxR1 substrate 18%[57.1 µM], TrxR1 inh -53% and PI4K2A block -1.
For Cc1ccc(NCCC(=O)c2cccs2)cc1 the results were Giardia killer 3, FBPA coupling cs 2, TrxR1 substrate 3%, GALK inh 3%, TrxR1 inh inconclusive and PI4K2A block 7.
Screening COc1cc(C=Nc2ccccc2C(=O)Nc2ccccc2)cc(OC)c1OC returned Giardia killer -8, FBPA coupling cs -1, TrxR1 substrate 101%, TrxR1 inh 22µM* and PI4K2A block -8.
For Cn1c(NNC(=O)c2ccc(C(C)(C)C)cc2)cc(=O)n(C)c1=O the results were Giardia killer 24, FBPA coupling cs -34*, TrxR1 substrate 4%, GALK inh 0%, TrxR1 inh 28% and PI4K2A block 0.
`O=[N+]([O-])c1nn(-c2ccc3c(c2)OCCO3)n(O)c1=NC1CCN(Cc2ccccc2)CC1` gave Giardia killer -82*, FBPA coupling cs -3, TrxR1 substrate -6%, GALK inh -1%, TrxR1 inh -4% and PI4K2A block 2.
Screening CS(=O)(=O)Nc1cccc(-c2cn3c(n2)SCC3)c1 returned Giardia killer 0, FBPA coupling cs 0, TrxR1 substrate -12%, GALK inh 0%, TrxR1 inh 32µM* and PI4K2A block -4.
For O=C(Nc1ccc(F)cc1)N1CCC(c2nc3c(nnn3Cc3cccc(Cl)c3)c(=O)[nH]2)CC1 the results were Giardia killer 3, FBPA coupling cs 4, TrxR1 substrate 0%, GALK inh 0%, TrxR1 inh 10% and PI4K2A block 0.
Screening Cc1ccc(NC(=O)C(=O)c2cc(C)n(-c3ccc(F)cc3)c2C)cc1C returned TrxR1 substrate 11%, TrxR1 inh -2% and PI4K2A block 1.
O=C(CCl)Nc1cc(S(=O)(=O)N2CCCCCC2)ccc1Cl was read as Giardia killer -5, FBPA coupling cs 3, TrxR1 substrate -11%, GALK inh -3%, TrxR1 inh 7.9µM* and PI4K2A block 4.
For Cc1ccc(C(=O)CCS(=O)(=O)c2ccc(F)cc2)cc1 the results were Giardia killer 10, FBPA coupling cs 5, TrxR1 substrate -11%, GALK inh -6%, TrxR1 inh 1.1µM* and PI4K2A block 25.
`Cc1ccc(C(=O)c2oc3ccccc3c2NC(=O)c2nc(S(C)(=O)=O)ncc2Cl)cc1F` gave TrxR1 substrate 6%, TrxR1 inh -6% and PI4K2A block 10.
Screening CS(=O)(=O)c1ccc(OC[C@@H](O)CN2CCC(C(O)(c3ccccc3)c3ccccc3)CC2)cc1 returned PI4K2A block 1.
For CCCCc1nc2c(c3c1C[C@H](C)OC3)CN(S(=O)(=O)c1ccc(C)cc1)CC2 the results were FBPA coupling cs 0.
O=C(O)c1ccccc1NCCc1ccccc1 was read as PI4K2A block 2.
`O=C(CS(=O)c1ccc(C(F)(F)F)cc1[N+](=O)[O-])Oc1ccccc1` (centres undefined) gave Giardia killer 10, FBPA coupling cs -39*, TrxR1 substrate -2%, GALK inh 0%, TrxR1 inh inconclusive and PI4K2A block 8.
`COc1ccc(/C(C)=C/C(=O)O)c(OC)c1` gave PI4K2A block -1.
COc1ccc(Sc2ccccc2CN(C)C)cc1OC was read as Giardia killer -2, FBPA coupling cs 0, TrxR1 substrate 14%[57.1 µM], GALK inh -3%, TrxR1 inh 20%[57.1 µM] and PI4K2A block 3.
Screening COC(=O)c1ccccc1NC(=S)NC(=O)C1CCCCC1 returned Giardia killer -4, FBPA coupling cs 1, TrxR1 substrate -3%, GALK inh 0%, TrxR1 inh 16µM* and PI4K2A block 1.
For COc1cc(NCc2ccc3nc(N)nc(N)c3c2C)cc(OC)c1OC the results were FBPA coupling cs -46* and PI4K2A block -7.
